From PubChem BioAssay (NCATS) come the findings set out here.

Experiment [1] in a line: Nrf2 qHTS screen for inhibitors: Validation (AID 493153; active = well fitted inhibition curve with a large enough effect in the main read-out, with a control signal flat, not every such curve was filed as active). The note with it: Potency: luciferase luminescence; viability change: measured here: cytotoxicity max response. The gist of the method: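 Concentration-response on A549 ARE_Fluc reporter cells exposed 18-24 h at 37 C, 5% CO2. Cytotoxicity read first by CellTiter-Fluor fluorescence (Ex 405/Em 525), then Nrf2 inhibition by BugLite luminescence after 15 min.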

Experiment [2] can be described thus: qHTS for Inhibitors of Cell Surface uPA Generation: Validation Assay (AID 493164).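 Note: RAW 264.7 macrophage cells exposed to compound for 18 h; 0% is about no effect.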 The gist of the method: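 ATP-Lite luminescence read-out: ATP remains high when uPA activity-dependent LF translocation into the cytoplasm is blocked. RAW 264.7 cells, 18 h compound exposure at 37 C; 7-point titration, 2.45 nM to 38.3 uM final.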
In general terms: In qHTS, concentration-response curves come from the screen itself.

For experiment [3], the target named is Galactokinase (Homo sapiens) (UniProt P51570). As to the kind of experiment: qHTS Validation Assay for Inhibitors of Human Galactokinase (GALK) (AID 493189). Note: 0% is about no effect. In short, it runs like this:
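GALK (5 nM) with 35 uM ATP and 100 uM galactose in HEPES pH8.0, MgCl2, NaCl, DTT, BSA; 1 h at room temperature. Residual ATP read by Kinase-Glo Plus luminescence after 10 min.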

The nature of experiment [4]: Validation screen for small molecules that induce DNA re-replication in SW480 colon adenocarcinoma cells (AID 504364). Note: 0% is about no effect. The gist of the method:
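Image-based DNA content read-out: Hoechst stain 40 min, total nuclear fluorescence intensity (ex 405 nm, em 500-530 nm) after 48 h compound exposure of 250 SW480 cells/well at 37 C, 5% CO2, versus DMSO vehicle.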

Experiment [5] has as its target Peptidyl-prolyl cis-trans isomerase NIMA-interacting 1 (Homo sapiens) (UniProt Q13526). Nature of the experiment: qHTS Validation Assay to Find Inhibitors of Pin1 (AID 504536; active = well fitted inhibition curve with a large enough effect in the polarisation, with a control signal flat, not every such curve was filed as active; the % refers to the polarisation;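 note: 0% = full Pin1 enzyme wells and -100% = no-enzyme wells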). The gist of the method: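 Fluorescence polarization competition: compounds (titration) displace HiFluor-488-labeled Pin1-1b peptide from Pin1 (0.3 uM final) in pH 7.5 HEPES buffer with DTT, 10 min at room temperature; %Activity normalized to no-enzyme wells, curves fitted.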

The target in experiment [6] is Phosphoglycerate kinase, glycosomal (Trypanosoma brucei brucei) (UniProt P07378). As to the kind of experiment: qHTS Validation Assay to Find Inhibitors of Phosphoglycerate Kinase (AID 504547).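 Note: control wells lack PGK and mark full inhibition.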 In short, it runs like this:
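Compounds are pinned into the substrate/PGK mixture, and GAPDH (100nM final) is added to start the reaction by producing 1,3-BPG. After 60 minutes at room temperature, Kinase-Glo Plus is added and luminescence is measured 10 minutes later.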

For experiment [7], the target named is phosphoglycerate mutase (Leishmania major) (UniProt Q4Q090). As to the kind of experiment: qHTS Validation Assay to Find Inhibitors of Phosphoglycerate Mutase (AID 504548). Note: series mostly up to about 58 µM; % is set by controls: 0 for no effect and ±100 for the full control effect. In short, it runs like this:
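Lm PGAM at 1.25 nM final with substrate in 100 mM TEA pH 7.6, 5 mM MgCl2, 0.01% Tween-20; 45 min at room temperature. Kinase-GloPlus added, 10 min, end-point luminescence read.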

In experiment [8] the target is Ubiquitin carboxyl-terminal hydrolase 1 (Homo sapiens) (UniProt O94782). Nature of the experiment: Inhibitors of USP1/UAF1: Pilot qHTS (AID 504865).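 Note: rhodamine fluorescence freed from ubiquitin-rhodamine substrate followed over time; top concentration of the series differs between compounds; % is set by controls: 0 for no effect and ±100 for the full control effect; nearly all actives have a fitted effect of over 35% in size.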 The gist of the method:
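USP1/UAF1 complex (1nM) preincubated with compound 15 min at room temperature, then Ub-Rho substrate (150nM final) added. Fluorescence read kinetically at 480/540 nm, 6 reads every 60 seconds. Buffer: 50mM HEPES pH 7.8, 0.5mM EDTA, 0.1 mg/ml BSA, 1mM TCEP, 0.01% Tween-20.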

A short description of experiment [9]: qHTS for Inhibitors of ATXN expression: Validation of Cytotoxic Assay (AID 588349). Note: potency is the fitted concentration of half-maximal effect. In short, it runs like this:
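Cytotoxicity counter-screen: ATP-based luminescent viability (CellTiter Glo) after 72 hr exposure of HEK293 cells to a compound titration at 37 degrees C.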

Experiment [10] in a line: qHTS for Inhibitors of ATXN expression: Validation (AID 588378). Note: nearly all actives have a fitted effect of over 75% in size. Note: potency is the fitted concentration of half-maximal effect. The gist of the method: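 Luminescence from an ATXN2-FFLuc reporter in HEK293 cells served as read-out after 24 h compound treatment at 37 degrees C; CellTiter-Fluor fluorescence was recorded first to assess viability.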
Experiment [11] addresses Thyrotropin-releasing hormone receptor (Homo sapiens) (UniProt P34981). Nature of the experiment: qHTS for Small Molecule Agonists and Allosteric Enhancers of Human TRH Receptor: Validation Screen for Agonists (AID 493127;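 active = calcium activation more than 3 SD above the typical response in the agonist read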;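 note: intracellular calcium rise by fluo-8 fluorescence before TRH EC20 addition; 0% is about no effect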). The following applies: TRH receptor agonist cell assay; at 2 µM; stronger effect = higher value. In short, it runs like this:
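Compound-evoked intracellular calcium release in fluo-8-loaded TRHR cells, read kinetically on FDSS (Ex 480/Em 530, 1 s/cycle) after 23 nL pintool transfer. Agonist phase preceded 10 nM TRH EC20 addition.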

In experiment [12] the target is Estrogen receptor (Homo sapiens) (UniProt P03372). As to the kind of experiment: qHTS assay for small molecule antagonists of estrogen receptor alpha signaling (AID 588513; active = well fitted curve in the direction sought with a large enough effect in the signal ratio, with a control signal flat, not every such curve was filed as active; the % refers to the signal ratio; note: % is set by controls: 0 for no effect and ±100 for the full control effect). In short, it runs like this: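 ER-alpha-UAS-bla GripTite HEK 293 cells in medium with 2% charcoal/dextran-treated FBS were preincubated 4 h at 37 C, dosed with compound (1:2 titration), stimulated with 0.5nM 17-beta-estradiol for 18 h, then read by CCF4 beta-lactamase fluorescence.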
Sequence of Estrogen receptor (Homo sapiens) (P03372 whole entry, looked up): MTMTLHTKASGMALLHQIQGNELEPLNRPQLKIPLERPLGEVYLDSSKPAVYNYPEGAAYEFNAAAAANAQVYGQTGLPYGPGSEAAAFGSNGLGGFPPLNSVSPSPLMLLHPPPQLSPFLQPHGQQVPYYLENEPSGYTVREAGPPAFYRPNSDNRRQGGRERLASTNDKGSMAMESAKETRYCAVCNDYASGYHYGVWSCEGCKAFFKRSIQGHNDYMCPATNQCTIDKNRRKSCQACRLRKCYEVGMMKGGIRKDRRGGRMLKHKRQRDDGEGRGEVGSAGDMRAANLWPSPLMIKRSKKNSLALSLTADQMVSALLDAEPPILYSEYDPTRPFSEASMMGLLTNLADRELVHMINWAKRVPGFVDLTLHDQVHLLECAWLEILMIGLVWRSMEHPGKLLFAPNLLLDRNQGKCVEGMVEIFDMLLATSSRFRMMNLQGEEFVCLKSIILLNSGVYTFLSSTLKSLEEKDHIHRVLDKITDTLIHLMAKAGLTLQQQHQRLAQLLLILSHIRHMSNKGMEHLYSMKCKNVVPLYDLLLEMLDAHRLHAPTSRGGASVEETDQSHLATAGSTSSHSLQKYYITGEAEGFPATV

For experiment [13] the target is unchanged. As to the kind of experiment: qHTS assay for small molecule agonists of estrogen receptor alpha signaling (AID 588514; calls by dose curve;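 note: 0% = vehicle only and 100% = reference agonist; nearly all actives have a fitted effect of over 70% in size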). The gist of the method: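 EC50 and efficacy came from Hill fits of beta-lactamase reporter signal (CCF4 dye, 2 h at room temperature) scaled between DMSO and 20 nM 17-beta-estradiol. Agonist mode: HEK293 ER-alpha-UAS-bla cells in charcoal/dextran-stripped serum medium, 18 h compound exposure at 37 C.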

Experiment [14] addresses Bile acid receptor (Homo sapiens) (UniProt Q96RI1). As to the kind of experiment: qHTS assay for small molecule antagonists of farnesoid X receptor signaling (AID 588526; calls by dose curve; note: % is set by controls: 0 for no effect and ±100 for the full control effect). In short, it runs like this: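 Antagonist mode: titrated compounds tested against chenodeoxycholic acid stimulation (normalized to 50 uM CDCA and DMSO) in GeneBLAzer HEK293T cells for 16 h. Beta-lactamase read by CCF4 fluorescence; IC50 from Hill fits.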

Experiment [15] is described as follows: qHTS assay for small molecule antagonists of peroxisome proliferator-activated receptor delta signaling (AID 588535; active = well fitted inhibition curve with a large enough effect in the signal ratio, with a control signal flat, not every such curve was filed as active; the % refers to the signal ratio;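 for max response: cells co-treated with a PPAR-delta agonist as stimulator during compound exposure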). The note with it: HEK293T PPARd-UAS-bla, beta-lactamase FRET ratio, 18 h; 460 nm channel. In short, it runs like this: (§1)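 Fluorescence from CCF4-loaded GeneBLAzer PPAR-delta-UAS-bla HEK293T cells (2 hrs RT loading) quantified reporter inhibition after an 18 hr, 37 C compound exposure across a titration.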

Experiment [16] addresses Peroxisome proliferator-activated receptor delta (Homo sapiens) (UniProt Q03181). The experiment is described as above. The gist of the method: as §1

Results filed as inconclusive are left out. Active and inactive are the calls of the source. Unless noted, calls come from the whole dose curve; as a rule, active = well fitted curve in the direction sought with a large enough effect; inconclusive = small, poorly fitted or top-dose-only effect, or another doubt; inactive = no such curve, though single readings can be large; an effect the other way counts as inactive or inconclusive.

Sequence of Phosphoglycerate kinase, glycosomal (Trypanosoma brucei brucei) (P07378 whole entry, looked up): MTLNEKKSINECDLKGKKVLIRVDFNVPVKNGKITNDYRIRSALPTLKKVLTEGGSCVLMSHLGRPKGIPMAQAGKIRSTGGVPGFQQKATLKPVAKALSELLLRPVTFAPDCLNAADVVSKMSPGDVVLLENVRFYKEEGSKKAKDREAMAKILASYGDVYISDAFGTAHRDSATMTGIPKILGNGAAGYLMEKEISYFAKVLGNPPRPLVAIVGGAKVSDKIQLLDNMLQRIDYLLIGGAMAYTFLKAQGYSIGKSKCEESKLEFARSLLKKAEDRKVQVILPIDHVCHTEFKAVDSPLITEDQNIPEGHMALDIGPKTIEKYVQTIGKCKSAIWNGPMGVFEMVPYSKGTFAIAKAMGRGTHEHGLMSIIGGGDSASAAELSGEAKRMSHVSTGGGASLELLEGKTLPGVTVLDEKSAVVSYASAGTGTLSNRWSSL
Sequence of Galactokinase (Homo sapiens) (P51570 whole entry, looked up): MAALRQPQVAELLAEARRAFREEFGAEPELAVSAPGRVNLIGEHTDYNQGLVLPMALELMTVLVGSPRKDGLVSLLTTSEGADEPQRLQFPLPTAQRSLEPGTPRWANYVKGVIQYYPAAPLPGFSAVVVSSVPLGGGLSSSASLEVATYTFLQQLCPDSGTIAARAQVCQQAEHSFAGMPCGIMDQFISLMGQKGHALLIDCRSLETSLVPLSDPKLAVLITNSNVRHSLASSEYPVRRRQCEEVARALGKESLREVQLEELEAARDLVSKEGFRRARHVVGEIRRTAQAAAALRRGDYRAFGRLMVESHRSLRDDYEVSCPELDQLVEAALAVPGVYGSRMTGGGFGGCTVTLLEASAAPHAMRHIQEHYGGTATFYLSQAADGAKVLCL
Sequence of Ubiquitin carboxyl-terminal hydrolase 1 (Homo sapiens) (O94782 whole entry, looked up): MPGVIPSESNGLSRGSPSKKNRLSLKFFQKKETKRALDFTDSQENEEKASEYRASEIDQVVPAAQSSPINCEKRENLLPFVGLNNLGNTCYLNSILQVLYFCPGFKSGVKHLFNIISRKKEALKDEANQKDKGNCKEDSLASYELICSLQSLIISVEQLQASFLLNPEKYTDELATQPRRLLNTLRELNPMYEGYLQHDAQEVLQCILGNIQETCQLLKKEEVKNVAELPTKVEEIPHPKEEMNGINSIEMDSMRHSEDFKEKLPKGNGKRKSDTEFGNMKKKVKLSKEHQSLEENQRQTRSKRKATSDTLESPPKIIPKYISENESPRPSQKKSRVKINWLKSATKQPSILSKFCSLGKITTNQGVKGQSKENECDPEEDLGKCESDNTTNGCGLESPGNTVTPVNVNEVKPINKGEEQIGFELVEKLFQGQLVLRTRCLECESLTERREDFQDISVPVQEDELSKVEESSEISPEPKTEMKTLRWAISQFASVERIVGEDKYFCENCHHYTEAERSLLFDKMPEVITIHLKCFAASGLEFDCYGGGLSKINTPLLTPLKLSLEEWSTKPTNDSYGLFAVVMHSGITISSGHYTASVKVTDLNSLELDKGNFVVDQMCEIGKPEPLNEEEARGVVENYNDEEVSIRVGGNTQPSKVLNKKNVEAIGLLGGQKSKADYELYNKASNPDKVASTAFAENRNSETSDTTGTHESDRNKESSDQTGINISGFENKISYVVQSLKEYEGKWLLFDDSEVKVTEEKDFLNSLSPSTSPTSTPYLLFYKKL
Sequence of phosphoglycerate mutase (Leishmania major) (Q4Q090 1-553): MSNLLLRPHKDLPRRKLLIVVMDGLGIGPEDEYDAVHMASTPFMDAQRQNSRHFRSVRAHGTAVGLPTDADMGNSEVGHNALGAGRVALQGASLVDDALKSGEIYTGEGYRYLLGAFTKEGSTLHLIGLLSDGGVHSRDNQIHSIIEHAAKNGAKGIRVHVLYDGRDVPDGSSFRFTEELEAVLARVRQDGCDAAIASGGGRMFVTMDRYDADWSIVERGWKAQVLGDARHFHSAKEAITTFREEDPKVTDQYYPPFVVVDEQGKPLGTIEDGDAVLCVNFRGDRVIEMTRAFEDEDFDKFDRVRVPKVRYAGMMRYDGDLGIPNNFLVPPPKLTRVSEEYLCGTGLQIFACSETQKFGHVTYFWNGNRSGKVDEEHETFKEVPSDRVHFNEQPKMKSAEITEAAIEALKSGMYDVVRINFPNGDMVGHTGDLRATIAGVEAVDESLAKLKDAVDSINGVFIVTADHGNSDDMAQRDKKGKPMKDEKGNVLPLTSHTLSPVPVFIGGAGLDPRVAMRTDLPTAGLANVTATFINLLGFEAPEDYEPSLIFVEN
Sequence of Thyrotropin-releasing hormone receptor (Homo sapiens) (P34981 whole entry, looked up): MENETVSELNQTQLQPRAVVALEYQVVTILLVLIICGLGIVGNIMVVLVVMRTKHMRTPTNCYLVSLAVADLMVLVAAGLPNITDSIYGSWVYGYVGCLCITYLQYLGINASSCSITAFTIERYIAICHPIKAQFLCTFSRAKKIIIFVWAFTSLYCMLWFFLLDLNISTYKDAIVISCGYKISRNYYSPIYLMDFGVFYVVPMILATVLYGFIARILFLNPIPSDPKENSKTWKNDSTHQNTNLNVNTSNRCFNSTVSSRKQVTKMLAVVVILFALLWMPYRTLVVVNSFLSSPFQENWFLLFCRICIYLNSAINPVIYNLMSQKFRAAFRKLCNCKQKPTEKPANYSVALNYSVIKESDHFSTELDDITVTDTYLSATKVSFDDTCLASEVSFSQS
Sequence of Peptidyl-prolyl cis-trans isomerase NIMA-interacting 1 (Homo sapiens) (Q13526 whole entry, looked up): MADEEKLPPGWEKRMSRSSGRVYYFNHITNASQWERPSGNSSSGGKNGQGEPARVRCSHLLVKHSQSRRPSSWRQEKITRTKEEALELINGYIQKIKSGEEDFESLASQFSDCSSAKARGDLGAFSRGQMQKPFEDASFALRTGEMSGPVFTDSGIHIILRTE
Sequence of Peroxisome proliferator-activated receptor delta (Homo sapiens) (Q03181 whole entry, looked up): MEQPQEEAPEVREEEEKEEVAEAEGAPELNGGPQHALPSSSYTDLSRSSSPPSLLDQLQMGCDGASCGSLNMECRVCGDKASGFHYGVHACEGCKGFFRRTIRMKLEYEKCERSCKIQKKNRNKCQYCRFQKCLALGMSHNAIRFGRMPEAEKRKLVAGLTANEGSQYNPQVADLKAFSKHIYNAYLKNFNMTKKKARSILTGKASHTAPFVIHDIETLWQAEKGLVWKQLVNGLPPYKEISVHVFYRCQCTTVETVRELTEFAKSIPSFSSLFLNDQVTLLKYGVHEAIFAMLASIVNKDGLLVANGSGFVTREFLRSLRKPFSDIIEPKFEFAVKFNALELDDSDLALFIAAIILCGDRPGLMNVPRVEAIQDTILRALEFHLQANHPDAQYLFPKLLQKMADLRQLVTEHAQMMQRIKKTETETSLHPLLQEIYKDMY
Sequence of Bile acid receptor (Homo sapiens) (Q96RI1 whole entry, looked up): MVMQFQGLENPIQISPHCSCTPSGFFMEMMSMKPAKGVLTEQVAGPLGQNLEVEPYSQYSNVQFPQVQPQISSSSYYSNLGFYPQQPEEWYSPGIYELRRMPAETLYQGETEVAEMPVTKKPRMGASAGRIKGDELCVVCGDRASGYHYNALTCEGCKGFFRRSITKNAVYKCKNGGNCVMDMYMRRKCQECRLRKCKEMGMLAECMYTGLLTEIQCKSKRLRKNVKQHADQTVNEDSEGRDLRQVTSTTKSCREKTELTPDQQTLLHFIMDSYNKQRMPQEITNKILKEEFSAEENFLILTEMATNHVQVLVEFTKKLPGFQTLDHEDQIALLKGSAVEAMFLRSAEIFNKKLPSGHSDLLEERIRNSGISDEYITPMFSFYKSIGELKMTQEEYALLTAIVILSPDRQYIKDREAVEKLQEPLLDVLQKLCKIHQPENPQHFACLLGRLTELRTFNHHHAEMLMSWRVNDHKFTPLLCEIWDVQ

In the case of `CCCCNc1c(C(=O)OCC)c(C)nc2c1cnn2CC`, the Potency result in experiment [1], in [8], in experiment [9] and in experiment [10] was “inactive” in each case. In addition, in [1], the viability change came out at 2.43%. Further, the outcome in [2], in experiment [3], in experiment [4], in experiment [5], in experiment [6] and in experiment [7] was inactive.
Consider `c1cnc(N2CCN(Cc3ccc4c(c3)OCO4)CC2)nc1`, for which the activation in [11] was -3.31% (inactive). In addition, the Potency entry in [1], in experiment [8] and in experiment [10] was “inactive” throughout. The viability change in [1] stood at 2.39%. The compound was called inactive in [2], in [3], in experiment [4], in experiment [6] and in experiment [7].
For the compound `CC(=O)OCC1=C(C(=O)O)N2C(=O)[C@@H](NC(=O)Cc3cccs3)[C@H]2SC1`, the activation in experiment [11] is 0.938% (inactive). Also, the Potency entry in [1], in experiment [8] and in experiment [10] was “inactive” each time. The viability change in [1] was 0.396%. The compound was called inactive in experiment [2], in experiment [3], in [4], in [6] and in experiment [7].
As for `COCC(=O)O[C@]1(CCN(C)CCCc2nc3ccccc3[nH]2)CCc2cc(F)ccc2[C@@H]1C(C)C`, the activation in experiment [11] was 7.31% (inactive). The outcome in [2], in experiment [3], in experiment [4], in experiment [5], in [6] and in experiment [7] was inactive. The Potency in experiment [9] was 28.2 µM (active); in experiment [10] it was 15.8 µM (active).
As to `C[n+]1cc2c3c(ccc2c2ccc4cc5c(cc4c21)OCO5)OCO3`, the activation in experiment [11] is 2.44% (inactive). Moreover, the compound was classed as inactive in [2], in [3], in experiment [4], in experiment [5], in experiment [6] and in experiment [7]. In addition, in [10], the Potency was 6.31 µM (active).
Turning to `CN=C(NC#N)NCCSCc1nc[nH]c1C`, in experiment [11], the activation is 1.12% (inactive). In addition, the outcome in experiment [2], in [3], in experiment [4], in experiment [5], in experiment [6] and in experiment [7] was inactive. Moreover, the compound was called inactive in [12], in experiment [14] and in experiment [16]. In addition, the Potency result in [8], in [9], in [10] and in [13] was “inactive” throughout. Further, the max response in [15] was -4.23%.
Take `CN1CCN(C2=Nc3ccccc3Oc3ccc(Cl)cc32)CC1`: the Potency result in experiment [1], in experiment [8] and in experiment [9] was “inactive” in each case. In addition, the viability change in experiment [1] is -14.3%. The outcome in experiment [2], in [3], in experiment [4], in [5], in experiment [6] and in [7] was inactive.
As to `Cc1ccc(Cl)c(Nc2ccccc2C(=O)O)c1Cl`, the activation in experiment [11] is 0% (inactive). Moreover, the outcome in experiment [2], in [3], in [4], in experiment [6] and in experiment [7] was inactive. Moreover, the Potency result in [8] and in [10] was “inactive” throughout.
`COCCc1ccc(OCC(O)CNC(C)C)cc1` (configuration not stated): the Potency entry in experiment [1], in [8], in [9] and in [10] was “inactive” in each case. The viability change in experiment [1] was -2.79%. Also, the compound was classed as inactive in experiment [2], in experiment [3], in experiment [4], in experiment [5], in experiment [6] and in [7].
